Data published in article PMC5540273 (PLoS ONE, 2017).

What was measured:
Details in all cases: concentration: 1 μM, replicates: in singlicate; n = 1
SGK3 = test system: SGK3
SGK = test system: SGK
SIK2 = test system: SIK2
SIK = test system: SIK
SLK = test system: SLK
SNARK = test system: T1, SNARK
T1 construct: gene NUAK2

SNRK = test system: SNRK
SRC = test system: SRC
SRMS = test system: SRMS
SRPK1 = test system: SRPK1
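Note: KINOMEscan kinase panel screen.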

Row | SMILES | %Inh (SGK3) [%] | %Inh (SGK) [%] | %Inh (SIK2) [%] | %Inh (SIK) [%] | %Inh (SLK) [%] | %Inh (SNARK) [%] | %Inh (SNRK) [%] | %Inh (SRC) [%] | %Inh (SRMS) [%] | %Inh (SRPK1) [%]
1 | COc1ccc(Nc2nccc(N3CCC(NC(=O)C(C)c4ccc(Cl)cc4)CC3)n2)cc1 (stereo not shown) [GSK1379812] | 0 | 0 | 0 | 54 | 28 | 0 | 0 | 10 | 0 | 10
2 | COC(=O)c1cccc(NC(=O)NC2CCN(c3ccnc(Nc4ccc(OC)cc4)n3)C2)c1 (stereo not shown) [GSK1379746] | 0 | 9 | 0 | 0 | 7 | 0 | 0 | 0 | 0 | 0
3 | NS(=O)(=O)c1cccc(N/C=C2\C(=O)Nc3ccc(S(=O)(=O)Cc4c(Cl)cccc4Cl)cc32)c1 [GSK398099] | 5 | 0 | 0 | 0 | 15 | 0 | 0 | 0 | 0 | 19
4 | O=c1cc(N2CCOCC2)nc2n(Cc3cccc(Cl)c3Cl)c3ccccc3n12 [GSK2299009] | 4 | 31 | 18 | 16 | 39 | 16 | 0 | 0 | 0 | 19
5 | Cc1ccccc1-c1cc(-c2c[nH]nc2-c2ccccn2)ccn1 [GW680061] | 0 | 0 | 0 | 0 | 0 | 1 | 0 | 0 | 0 | 0
6 | COc1ccc(CSc2nnc(-c3ccc4nccn4c3)o2)cc1C(F)(F)F | 61 | 8 | 29 | 13 | 14 | 77 | 5 | 7 | 3 | 20
7 | CNc1cc(-c2ccc3c(N)n[nH]c3c2)nc(N)n1 [GSK2224810] | 7 | 0 | 13 | 0 | 0 | 2 | 0 | 0 | 0 | 46
8 | O=C(Nc1n[nH]c2nc(-c3cccs3)c(Br)cc12)C1CC1 [SB-735297] | 15 | 26 | 0 | 0 | 7 | 10 | 0 | 0 | 5 | 22
9 | Cc1ccccc1Cn1ccn2c(=O)cc(N3CCOCC3)nc12 [GSK2269905] | 2 | 0 | 0 | 0 | 20 | 0 | 0 | 0 | 0 | 24
10 | Cl.Cl.Cl.N#Cc1ccc(CCNc2nccc(-c3cccc(CN4CCNCC4)c3)n2)cc1 [GSK2137462] | 10 | 0 | 2 | 0 | 6 | 12 | 0 | 15 | 2 | 21
11 | Cc1nccc(-c2c(-c3ccc(F)cc3)ncn2CCCN2CCOCC2)n1.Cl [SB-282975] | 39 | 27 | 0 | 27 | 32 | 42 | 2 | 26 | 0 | 19
12 | Fc1ccc(-c2nc3n(c2-c2ccncc2)CCS3)cc1 [GI98581] | 0 | 0 | 0 | 17 | 25 | 0 | 0 | 9 | 0 | 23
13 | COc1ccc(Nc2nccc(NCCNC(=O)Nc3cc(C)ccc3C)n2)cc1 [GSK1379899] | 0 | 0 | 0 | 0 | 27 | 0 | 0 | 0 | 0 | 34
14 | Nc1nccc(-c2c(-c3ccc(F)cc3)ncn2C2CCN(Cc3ccccc3)CC2)n1 [SB-219980] | 28 | 2 | 24 | 6 | 0 | 38 | 0 | 0 | 11 | 0
15 | CCn1c(-c2c(N)noc2C)nc2cnccc21 [SB-737856] | 0 | 0 | 0 | 0 | 4 | 0 | 0 | 0 | 0 | 0
16 | CS(=O)(=O)CCNCc1nc(-c2ccc3ncnc(Nc4ccc(OCc5ccccc5)c(Cl)c4)c3c2)cs1.Cl [GW582764] | 0 | 11 | 0 | 6 | 14 | 0 | 0 | 0 | 0 | 10
17 | FC(F)(F)c1ccccc1-c1cc(-c2c[nH]nc2-c2ccccn2)ccn1 [GW679396] | 1 | 0 | 0 | 0 | 15 | 0 | 0 | 0 | 0 | 3

Row | SMILES | %Inh (SGK3) [%] | %Inh (SGK) [%] | %Inh (SIK2) [%] | %Inh (SIK) [%] | %Inh (SLK) [%] | %Inh (SNARK) [%] | %Inh (SNRK) [%] | %Inh (SRC) [%] | %Inh (SRMS) [%] | %Inh (SRPK1) [%]
18 | COc1ccc(Nc2nccc(-c3ccc(NC(=O)c4cc5cc(F)ccc5[nH]4)cc3)n2)cc1 [GSK1229496] | 1 | 0 | 0 | 0 | 0 | 0 | 0 | 0 | 7 | 10
19 | Cn1cncc1C(=O)NC1CCN(c2ccnc(Nc3ccc(F)cc3)n2)C1 (stereo not shown) [GSK1379717] | 0 | 14 | 0 | 0 | 0 | 0 | 0 | 0 | 0 | 100
20 | COC(=O)C(Cc1ccccc1)NC(=O)NC1CCN(c2ccnc(Nc3ccc(F)cc3)n2)C1 (stereo not shown) [GSK1379714] | 0 | 2 | 0 | 0 | 22 | 0 | 0 | 1 | 5 | 15
21 | Cc1ccc(NC(=O)Nc2ccccc2F)cc1-c1ccc(C(=O)Nc2ccncc2)cc1 [GSK1398477] | 0 | 0 | 22 | 15 | 34 | 0 | 0 | 27 | 0 | 52
22 | COc1ccc(Nc2nccc(N3CCC(NC(=O)c4cc5ccccc5s4)C3)n2)cc1 (stereo not shown) [GSK1379738] | 7 | 0 | 0 | 0 | 4 | 6 | 0 | 0 | 0 | 17
23 | COc1ccc2cc(-c3nc(-c4ccccc4C(C)C)[nH]c3-c3ccncc3)ccc2c1 [SB-660566] | 0 | 0 | 0 | 0 | 78 | 0 | 0 | 0 | 0 | 7
24 | Cc1c(Cn2c(C)c(C)n3c(=O)cc(N4CCOCC4)nc23)cccc1C(F)(F)F [GSK2328680] | 0 | 16 | 0 | 0 | 22 | 0 | 0 | 0 | 0 | 6
25 | Nc1cccc(-c2ccc3c(N)n[nH]c3c2)n1 [GSK2192730] | 34 | 2 | 0 | 0 | 0 | 19 | 0 | 0 | 0 | 33
26 | O=C(Nc1n[nH]c2nc(-c3cccs3)c(Br)cc12)C1CCCC1 [SB-743341] | 40 | 0 | 0 | 17 | 38 | 34 | 19 | 7 | 0 | 0
27 | O=C(Nc1n[nH]c2cc(-c3ccsc3)ccc12)C1CC1 [SB-732932] | 26 | 6 | 0 | 4 | 0 | 29 | 15 | 0 | 13 | 45
28 | COC(=O)C(NC(=O)NC1CCN(c2ccnc(Nc3ccc(F)cc3)n2)C1)c1ccccc1 (stereo not shown) [GSK1379712] | 2 | 2 | 3 | 0 | 4 | 5 | 0 | 0 | 0 | 0
29 | CSc1ccc(-c2nc3n(c2-c2ccncc2)CCC3)cc1 [SKF-105561] | 6 | 0 | 0 | 0 | 7 | 0 | 18 | 0 | 13 | 2
30 | CN1c2ccc(-c3ccc(C(N)=O)cc3)cc2-c2[nH]ncc2S1(=O)=O | 0 | 0 | 10 | 8 | 2 | 0 | 0 | 7 | 4 | 0
31 | COc1ccc(CSc2nnc(-c3ccc4ncsc4c3)o2)cc1C(F)(F)F | 0 | 2 | 0 | 11 | 15 | 0 | 0 | 3 | 0 | 10
32 | O=C1NC(=O)C(c2ccc(Cl)cc2)=C1Nc1ccc(O)cc1 [SB-340867] | 6 | 0 | 0 | 0 | 9 | 0 | 0 | 0 | 0 | 18
33 | COc1cc2ncnc(Nc3cccc(Br)c3)c2cc1OC.Cl [GI230329] | 0 | 22 | 0 | 0 | 65 | 3 | 23 | 20 | 21 | 34
34 | Cc1ccc(NC(=O)c2ccc(Cl)cc2)cc1-c1ccc(C(=O)Nc2ccncc2)cc1 [GSK1398467] | 0 | 0 | 0 | 0 | 19 | 0 | 0 | 0 | 0 | 13
